The nature of test [1]: StAR promoter reporter inhibitors, counter-screen for LRH-1 inverse agonist project, cell-based, luminescence, high throughput (AID 651611; in the data active = inhibition above about 28%). Conditions: StAR promoter luciferase reporter counterscreen, at 3.6 µM, hits give high values.
Test [2] addresses Nuclear receptor subfamily 5 group A member 2 (Homo sapiens) (UniProt O00482). Put plainly: NR5A2 activity suppression in reporter cells – cell-based, luminescence, confirmation (AID 651613).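 Note: HEK293T cells co-transfected with LRH-1 and StAR promoter luciferase reporter; 0% = vehicle wells and 100% = parental cells lacking receptor.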 To be noted: cell-based LRH-1 luciferase reporter, inverse agonism; at 3.6 µM; hits give high values. A general note: In a reporter assay the amount or activity of a reporter protein is the signal.

In test [3] the target is Steroidogenic factor 1 (Homo sapiens) (UniProt Q13285). Put plainly: inverse agonism at SF1 nuclear receptor – cell-based, luminescence, high throughput, counter-screen for LRH-1 inverse agonist project (AID 651614; in the data active = inhibition above about 44%;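 note: cells cotransfected with StAR promoter reporter and SF1 expression vector; 0% = vehicle on cells with receptor and 100% = vehicle on cells lacking receptor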). Conditions: cell-based SF1 luciferase reporter, at 3.6 µM, hits give high values. On the technique in general: Counterscreens check selectivity or assay interference.
Chain of Steroidogenic factor 1 (Homo sapiens) (Q13285 whole entry, looked up): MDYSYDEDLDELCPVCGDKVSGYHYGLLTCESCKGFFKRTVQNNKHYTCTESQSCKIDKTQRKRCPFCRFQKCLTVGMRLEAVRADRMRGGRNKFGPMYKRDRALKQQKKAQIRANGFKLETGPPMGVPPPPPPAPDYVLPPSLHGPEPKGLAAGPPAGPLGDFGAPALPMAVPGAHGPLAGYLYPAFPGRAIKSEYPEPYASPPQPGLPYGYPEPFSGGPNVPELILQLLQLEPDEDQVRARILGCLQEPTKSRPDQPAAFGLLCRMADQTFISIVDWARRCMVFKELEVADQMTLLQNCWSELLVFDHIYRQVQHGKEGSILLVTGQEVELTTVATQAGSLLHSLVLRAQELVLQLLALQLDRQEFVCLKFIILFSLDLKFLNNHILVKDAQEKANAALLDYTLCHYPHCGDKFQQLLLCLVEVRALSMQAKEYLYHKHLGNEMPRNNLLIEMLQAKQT

Test [4] can be described thus: compounds suppressing VP16-driven luciferase signal – cell-based, luminescence, high throughput, counter-screen for LRH-1 inverse agonist project (AID 651615; in the data active = inhibition above about 33%). To be noted: Gal4-VP16 luciferase reporter cells, at 3.6 µM, hits give high values.
In test [5] the target is Nuclear receptor coactivator 1 (Homo sapiens) (UniProt Q15788). Put plainly: NCOA1 GAL4-fusion reporter inhibition – cell-based, luminescence, quadruplicate, confirmation (AID 588820;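 active = mean inhibition above 46.68%, the untreated control wells mean plus 3 SD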;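 note: 0% = DMSO wells and 100% = gossypol 36 µM treated wells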). To be noted: HEK293 GAL4-SRC1 luciferase reporter, at 3.6 µM, hits give high values.
Chain of Nuclear receptor coactivator 1 (Homo sapiens) (Q15788 whole entry, looked up, the tested form may be a part): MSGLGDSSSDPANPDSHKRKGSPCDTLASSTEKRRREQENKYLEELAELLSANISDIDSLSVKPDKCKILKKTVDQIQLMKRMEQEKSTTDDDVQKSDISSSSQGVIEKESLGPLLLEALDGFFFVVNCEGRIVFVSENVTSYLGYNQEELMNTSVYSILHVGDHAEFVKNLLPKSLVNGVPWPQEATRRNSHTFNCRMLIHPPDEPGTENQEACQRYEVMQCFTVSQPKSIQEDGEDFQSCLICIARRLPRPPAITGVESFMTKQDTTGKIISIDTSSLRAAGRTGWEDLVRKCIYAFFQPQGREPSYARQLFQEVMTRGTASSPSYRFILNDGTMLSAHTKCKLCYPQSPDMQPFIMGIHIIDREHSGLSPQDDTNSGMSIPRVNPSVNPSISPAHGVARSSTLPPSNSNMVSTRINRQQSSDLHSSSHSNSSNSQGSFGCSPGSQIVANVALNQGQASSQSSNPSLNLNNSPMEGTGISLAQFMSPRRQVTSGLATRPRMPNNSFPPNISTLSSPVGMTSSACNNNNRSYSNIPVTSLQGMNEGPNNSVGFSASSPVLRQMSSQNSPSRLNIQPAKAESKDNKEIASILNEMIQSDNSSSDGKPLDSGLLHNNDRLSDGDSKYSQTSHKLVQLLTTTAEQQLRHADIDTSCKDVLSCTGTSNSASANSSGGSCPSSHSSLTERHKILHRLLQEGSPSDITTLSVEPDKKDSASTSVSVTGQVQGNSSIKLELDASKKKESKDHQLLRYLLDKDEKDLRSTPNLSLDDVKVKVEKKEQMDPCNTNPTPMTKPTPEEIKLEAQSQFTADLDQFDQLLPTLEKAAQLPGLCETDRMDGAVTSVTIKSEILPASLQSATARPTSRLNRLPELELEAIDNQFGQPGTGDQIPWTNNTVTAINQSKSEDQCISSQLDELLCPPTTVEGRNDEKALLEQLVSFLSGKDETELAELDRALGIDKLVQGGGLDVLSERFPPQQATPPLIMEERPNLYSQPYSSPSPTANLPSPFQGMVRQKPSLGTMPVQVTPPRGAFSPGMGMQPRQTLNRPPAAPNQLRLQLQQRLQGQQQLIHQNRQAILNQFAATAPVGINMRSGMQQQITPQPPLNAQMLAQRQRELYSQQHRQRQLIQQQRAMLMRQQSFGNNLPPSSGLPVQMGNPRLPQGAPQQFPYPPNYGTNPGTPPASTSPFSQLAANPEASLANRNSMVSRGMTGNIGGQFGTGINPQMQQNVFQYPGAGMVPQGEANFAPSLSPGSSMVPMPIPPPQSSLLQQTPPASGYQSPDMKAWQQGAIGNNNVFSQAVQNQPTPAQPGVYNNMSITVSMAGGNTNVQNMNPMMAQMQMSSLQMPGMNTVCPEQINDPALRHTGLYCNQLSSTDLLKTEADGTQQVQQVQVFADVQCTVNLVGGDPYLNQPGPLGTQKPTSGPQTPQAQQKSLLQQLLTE
A short description of test [6]: repression of VP16-driven luciferase reporter – cell-based, luminescence, high throughput, counter-screen for SRC1 inhibitor project (AID 588824; in the data active = inhibition above about 25%). To be noted: cell-based VP16 transactivation luciferase luminescence; at 3.6 µM; hits give high values.
Test [7] has as its target Photoreceptor-specific nuclear receptor (Homo sapiens) (UniProt Q9Y5X4). Put plainly: retest of NR2E3-NCOR disrupting agonists – cell-based, luminescence, CHO-S two-hybrid, confirmation (AID 624378;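 active = average inhibition above a cutoff equal to the mean inhibition of all tested compounds plus one SD, cut at about 70% in these data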;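 note: 0% = DMSO in NR2E3 cells and 100% = DMSO in cells lacking NR2E3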). To be noted: CHO-S mammalian two-hybrid NR2E3-NCOR, luciferase luminescence; at 3.98 µM; hits give high values.
The nature of test [8]: nonselective effects on VP16 transactivation – cell-based, luminescence, CHO-S, high throughput, counter-screen for NR2E3 agonist project, confirmation (AID 624379;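 active = mean inhibition above a cutoff equal to the average over all tested compounds plus one standard deviation, cut at about 70% in these data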;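 note: luciferase from a UAS reporter driven by GAL4-VP16 transactivation; 0% = DMSO with VP16-transfected cells and 100% = DMSO with cells lacking VP16; higher means less reporter light so more repression of VP16 activity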). Conditions: CHO-S GAL4-VP16 luciferase reporter, at 3.98 µM, hits give high values.

The text below walks through data of PubChem BioAssay.

A number with no mark means an inactive call. The list shows a part of the results. The source made the active and inactive calls. Cut-off read from the data, not from the text of the source, unless noted: active = inhibition above about 42%; inactive = the rest.

Chain of Nuclear receptor subfamily 5 group A member 2 (Homo sapiens) (O00482 whole entry, looked up): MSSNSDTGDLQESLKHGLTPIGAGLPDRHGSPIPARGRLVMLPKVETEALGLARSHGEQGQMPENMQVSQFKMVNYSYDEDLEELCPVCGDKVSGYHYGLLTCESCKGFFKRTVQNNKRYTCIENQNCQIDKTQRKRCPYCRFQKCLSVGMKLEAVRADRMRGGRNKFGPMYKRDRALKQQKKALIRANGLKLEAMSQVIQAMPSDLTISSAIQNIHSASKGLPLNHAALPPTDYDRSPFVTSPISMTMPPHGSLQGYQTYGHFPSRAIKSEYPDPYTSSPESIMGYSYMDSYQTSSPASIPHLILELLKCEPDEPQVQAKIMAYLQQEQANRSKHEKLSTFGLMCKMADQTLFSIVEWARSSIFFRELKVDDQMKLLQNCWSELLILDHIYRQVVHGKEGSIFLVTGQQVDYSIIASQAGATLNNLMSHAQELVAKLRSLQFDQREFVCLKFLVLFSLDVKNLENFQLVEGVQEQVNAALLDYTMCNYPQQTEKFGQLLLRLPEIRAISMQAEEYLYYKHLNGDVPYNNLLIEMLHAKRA
Chain of Photoreceptor-specific nuclear receptor (Homo sapiens) (Q9Y5X4 whole entry, looked up): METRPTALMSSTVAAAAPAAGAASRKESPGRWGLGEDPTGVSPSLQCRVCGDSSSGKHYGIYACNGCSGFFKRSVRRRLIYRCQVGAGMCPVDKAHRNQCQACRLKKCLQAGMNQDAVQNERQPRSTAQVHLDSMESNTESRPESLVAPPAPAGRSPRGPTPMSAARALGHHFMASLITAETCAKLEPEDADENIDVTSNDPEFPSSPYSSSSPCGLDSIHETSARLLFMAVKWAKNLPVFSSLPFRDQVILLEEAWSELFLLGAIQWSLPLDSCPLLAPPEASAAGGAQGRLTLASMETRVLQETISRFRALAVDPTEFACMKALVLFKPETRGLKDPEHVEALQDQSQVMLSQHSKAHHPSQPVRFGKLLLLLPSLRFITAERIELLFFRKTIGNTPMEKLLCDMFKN

For the molecule `O=[N+]([O-])c1cc(F)c(N2CCCCCC2)cc1N1CCNCC1`, the inhibition in test [1] was 14.3%; in test [2], 54.1% (active); in test [3], 54.7% (active); in test [4] it was 9.46%.

In the case of `Cc1ccc2c(C)c3ccc4ccccc4c3c[n+]2c1`, the inhibition is 17.2% in test [5]; 31.6% (active) in test [6]; 28.1% (active) in test [1]; 99.6% (active) in test [2]; 39.4% in test [3]; 78% (active) in test [4].

Take `CCN(CC)C1=NC(=[N+](CC)CC)c2ccccc21`: the inhibition in test [5] is 9.91%; in test [6] it was 31.1% (active); in test [1] it was 33.7% (active); in test [2], 107% (active); in test [3] it was 74.5% (active); in test [4], 85.6% (active).

For the molecule `N#Cc1ccc(Cn2cc(C=O)c3ccccc32)cc1`, the inhibition is 4.87% in test [1], 39.1% in test [2], 42.4% in test [3] and 1.97% in test [4].

Take `CCC(c1nnnn1-c1ccc2c(c1)OCCO2)N1CCC(n2c(=O)[nH]c3ccccc32)CC1` (stereo not given): the results for the inhibition in test [5] and in test [6] were -22% and 9.85%, respectively.

For the molecule `COc1ccccc1-n1c(/C=C/c2ccccn2)nc2ccccc2c1=O`, the inhibition in test [1] was 16.9%; in test [2], 63.3% (active); in test [3], 53.7% (active); in test [4], 4.69%.

With `NC(Cc1ccc(F)cc1)c1csc(Nc2ncccn2)n1` (stereo not given), the inhibition in test [1] is 40.1% (active); in test [2] it was 43.3% (active); in test [3], 38.9%; in test [4], 49.8% (active).

Regarding `c1ccc2c(c1)[IH]c1ccccc1-2`, the inhibition is 42.4% (active) in test [1], 78.5% (active) in test [2], 64.1% (active) in test [3] and 72.8% (active) in test [4].

Regarding `CC(=NCc1ccc2c(c1)OCO2)c1c(O)[nH]c(=O)[nH]c1=O`, the inhibition in test [7] is 2.39%; in test [8], 8.56%.

For `COc1ccc2c(c1)/C(=C/c1cnc[nH]1)C(=O)N2`, the inhibition is 13.1% in test [5]; 19% in test [6]; 59.4% (active) in test [1]; 85.8% (active) in test [2]; 72.9% (active) in test [3]; 11.2% in test [4].

Take `CCOC(=O)[C@]12Cc3cc(OC)ccc3[C@H]1N(C1CCCCC1)C(=O)c1ccccc12`: the inhibition was 49.6% (active) in test [1], 93.3% (active) in test [2], 42.2% in test [3] and 87.4% (active) in test [4].

For `CCN(CC)C(=O)c1ccc(NC(=O)c2ccc(-n3cncn3)c([N+](=O)[O-])c2)cc1`, the inhibition was -2.4% in test [5] and 5.45% in test [6].

With `CCCCn1c(NC(=O)c2ccc(Br)o2)c(C(=O)OCC)c2nc3ccccc3nc21`, the inhibition is 27.1% in test [1], 27.8% in test [2], 45.6% (active) in test [3] and 7.64% in test [4].

For the molecule `CC12CCC(O)CC1CCC1C2CCC2(C)C(C3=CC(=O)OC3)C(O)CC12O` (stereo not given), the inhibition in test [1] is 92.6% (active); in test [2], 94.1% (active); in test [3], 74.8% (active); in test [4], 41% (active).

`CCOC(=O)[C@]12Cc3ccc(C)cc3[C@H]1N(C1CCCCC1)C(=O)c1cc(OC)ccc12`: the inhibition is 77.2% (active) in test [1], 104% (active) in test [2], 75.1% (active) in test [3] and 91.8% (active) in test [4].

In the case of `CCOC(=O)[C@]12Cc3cc(Cl)ccc3[C@H]1N(CC(=O)OC)C(=O)c1ccccc12`, the inhibition in test [1] is 72.7% (active); in test [2], 94.3% (active); in test [3] it was 64.4% (active); in test [4], 81.1% (active).

For the molecule `O=C1Nc2ccccc2/C1=C/c1cnc[nH]1`, the inhibition in test [1] is 14.6%; in test [2] it was 14.2%; in test [3], 40.8%; in test [4], -10.7%.

As to `N#CCCn1cc(C(=O)Nc2ccc([N+](=O)[O-])cc2)c(-c2ccccc2)n1`, the inhibition in test [1] is 7.58%; in test [2] it was 35.3%; in test [3], 41.5%; in test [4], 15.5%.

On to `CC1=CC2OC3CC4OC(=O)C=CC=CC(=O)OCCC(C)C(O)C(=O)OCC2(CC1)C4(C)C31CO1` (stereo not given), for which the inhibition in test [1] is 96.6% (active); in test [2], 109% (active); in test [3], 98.2% (active); in test [4] it was 98.1% (active).

In the case of `Cc1ccccc1-n1c(/C=C/c2ccccn2)nc2ccccc2c1=O`, the inhibition is 35.8% (active) in test [1], 49.5% (active) in test [2], 52% (active) in test [3] and 5.08% in test [4].

As to `CCOC(=O)[C@]12Cc3c(cc(OC)c(OC)c3OC)[C@H]1N(C1CCCCC1)C(=O)c1ccccc12`, the inhibition in test [1] is 45.9% (active); in test [2], 99.8% (active); in test [3] it was 46.2% (active); in test [4] it was 89.3% (active).

In the case of `COC(=O)COc1cc(C)cc2oc(=O)c3c(c12)CCCC3`, the inhibition was 3.14% in test [1], 46.5% (active) in test [2], 50.6% (active) in test [3] and -11.3% in test [4].

For the molecule `COC1/C=C/C=C(\C)Cc2cc(O)c(Cl)c(c2)N(C)C(=O)CC(OC(=O)C(C)C)C2(C)OC2C(C)C2CC1(O)NC(=O)O2` (stereo not given), the inhibition in test [1] was 64.9% (active); in test [2], 60.1% (active); in test [3], 62.5% (active); in test [4], 32.6% (active).

Turning to `O=c1[nH]c2ccccc2n1C1CCN(Cc2ccc(-c3[nH]c4cc5ncnc5cc4nc3-c3ccccc3)cc2)CC1`, the inhibition is 42.3% (active) in test [1], 64.2% (active) in test [2], 44% (active) in test [3] and 25% in test [4].

As for `Cn1cc(NC(=O)CCl)cn1`, the inhibition is 41% (active) in test [1], 61.9% (active) in test [2], 61.2% (active) in test [3] and -18.7% in test [4].

A word on the inhibition: it is the change of the read-out against control, counted positive when it falls.
